Test results published in PubChem BioAssay (NCATS).
Results filed as inconclusive are left out. Active and inactive are the calls of the source. The call rests on the fitted dose curve; in most records, active means well fitted inhibition curve with a large enough effect; inconclusive means small, poorly fitted or top-dose-only effect; inactive means flat fitted curve, though single readings scatter.

Target: Calcium and integrin-binding protein 1 (Homo sapiens) (UniProt Q99828)
Experiment: Primary qHTS for Identification of Calcium Integrin Binding Protein 1 (CIB1) Competitor (AID 1508620);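 further: GST tagged CIB1 binding a fluorescein labelled alphaIIb integrin peptide tracer; top concentration of the series differs between compounds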
Details: CIB1-GST / FITC-alphaIIb peptide fluorescence polarization; series mostly up to 114 µM; activity change, negative = inhibition: at the top concentration
Summary of the method: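 Fluorescence polarization competition: CIB1-GST (1 uM final) preincubated with compound 15 min at room temperature, then FITC-labeled alphaIIb peptide (100 nM final) added for another 15 min. Polarization read at Ex 480/Em 540.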
On the % scale 0 is the no-effect control and ±100 the full control effect.

Sequence of Calcium and integrin-binding protein 1 (Homo sapiens) (Q99828 whole entry, looked up): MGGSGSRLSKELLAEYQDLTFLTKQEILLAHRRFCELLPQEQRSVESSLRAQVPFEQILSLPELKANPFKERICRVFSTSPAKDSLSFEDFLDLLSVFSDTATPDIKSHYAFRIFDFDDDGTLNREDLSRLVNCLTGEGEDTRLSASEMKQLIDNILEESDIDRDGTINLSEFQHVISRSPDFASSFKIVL

Row | Structure (SMILES) | activity change, negative = inhibition
1 | COc1cccc(C(=O)N2CCN(C(=O)COc3cccc(C)c3)CC2)c1OC | 1.71% (inactive)
2 | Cc1cc(Nc2ncc3cc(-c4c(Cl)cccc4Cl)c(=O)n(C)c3n2)ccc1F | -3.79% (inactive)
3 | CC1CC(O)/C=C/C(O)C(O)CC(=O)Cc2c(Cl)c(O)cc(O)c2C(=O)O1 (stereo not drawn) | -3.8% [at 57.7 µM] (inactive)
4 | C=C(C(=O)O)[C@@H]1CC[C@@]2(C)CC[C@H](O)[C@@]2(C(C)=O)C1 | -1.05% (inactive)
5 | O=C(C(c1ccccc1)c1ccccc1)N1CCN(CC(O)COc2cccc3ncccc23)CC1 (stereo not drawn) | 1.15% (inactive)
6 | CC1OC(OC2C(O)C(OC3CCC4(C)C(CCC5(C)C4CC=C4C6CC(C)(COC7OC(CO)C(O)C(O)C7O)CC(O)C6(C)CCC45C)C3(C)C)OC(C(=O)O)C2O)C(O)C(O)C1OC1OCC(O)C(O)C1O (stereo not drawn) | 0.165% [at 30.2 µM] (inactive)
7 | C[C@@H]1N[C@H]2N(C1=O)c1ccccc1[C@@]2(O)C[C@@H]1C(=O)N[C@@H](C)c2nc3ccccc3c(=O)n21 | 5.41% [at 57.7 µM] (inactive)
8 | CC1CC(O)C2(OC1=O)OC1C(O)C3C4CCC5CC(OC6OC(CO)C(O)C(O)C6OC6OC(C)C(O)C(O)C6O)CCC5(C)C4CCC3(C)C1C2C (stereo not drawn) | -4.33% [at 30.2 µM] (inactive)
9 | O=C1Nc2ccccc2C(O)(c2ccccc2)C1O (stereo not drawn) | 1.23% (inactive)
10 | COc1cc(C)c(C(=O)O[C@H]2[C@@H](OC(C)=O)[C@H](n3ccc(=O)[nH]c3=O)O[C@@H]2CO)c(OC)c1 | -3.19% [at 57.7 µM] (inactive)
11 | COc1ccc(-c2ccc3c(N4CCOCC4)nc(N4CC(C)OC(C)C4)nc3n2)cc1CO (stereo not drawn) | 1.33% (inactive)
12 | Cc1ncc(CCCN(C)C)cc1Nc1ncc2c(n1)-c1ccc(C(F)(F)F)cc1NC(=S)C2 | -7.67% (inactive)
13 | CC(=O)OC[C@@]12C(=O)C[C@@H](C)[C@]3(C[C@@H](c4ccoc4)O[C@H]3OC(C)=O)[C@H]1CCC[C@]21CO1 | 3.5% [at 57.7 µM] (inactive)
